Bioassay records as filed in PubChem BioAssay.
POLI inh – DNA polymerase iota (human) inhibition | Pol iota fluorescent replication assay, 10 min | Potency, µM (top dose mostly 115 µM), inactives show at the highest dose activity, negative = inhibition, most hits filed as inhibitors | 390,000 compounds, 1% hits | Q9UNA4 | AID 588590
Target sequence (Q9UNA4 whole entry, looked up): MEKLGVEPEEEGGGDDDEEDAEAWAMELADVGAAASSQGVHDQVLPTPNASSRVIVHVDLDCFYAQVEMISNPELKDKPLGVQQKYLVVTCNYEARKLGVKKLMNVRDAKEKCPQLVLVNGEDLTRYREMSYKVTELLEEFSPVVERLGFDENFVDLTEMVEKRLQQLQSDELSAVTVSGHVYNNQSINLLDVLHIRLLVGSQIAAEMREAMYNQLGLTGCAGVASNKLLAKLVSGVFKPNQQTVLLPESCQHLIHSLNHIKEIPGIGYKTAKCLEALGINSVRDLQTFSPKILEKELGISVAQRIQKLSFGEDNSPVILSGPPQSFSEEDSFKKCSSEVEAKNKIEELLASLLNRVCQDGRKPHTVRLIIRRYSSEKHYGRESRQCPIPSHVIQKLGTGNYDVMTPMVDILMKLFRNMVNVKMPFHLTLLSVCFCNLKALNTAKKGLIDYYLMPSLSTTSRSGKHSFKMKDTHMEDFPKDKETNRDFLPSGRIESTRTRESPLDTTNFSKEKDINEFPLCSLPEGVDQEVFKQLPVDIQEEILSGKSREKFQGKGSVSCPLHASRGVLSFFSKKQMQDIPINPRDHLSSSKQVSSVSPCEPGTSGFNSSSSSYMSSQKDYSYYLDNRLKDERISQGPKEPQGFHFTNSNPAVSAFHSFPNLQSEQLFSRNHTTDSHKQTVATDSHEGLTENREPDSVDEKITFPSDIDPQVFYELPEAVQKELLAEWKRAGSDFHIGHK
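Fluorescent replication assay read twice, at 0 min and 10 min after adding 50 nM (final) substrate. Enzyme (10 nM) and compounds were first incubated 15 min at room temperature; enzyme-free buffer wells were negative controls.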
Pol eta inh – inhibitors of human DNA polymerase eta; 390,000 compounds, 1.2% hits; recombinant Pol eta, fluorescent DNA replication assay; Q9Y253; Potency, µM (series often up to 114 µM), for the others: top-dose activity change, negative = inhibition, actives largely listed as inhibitors; AID 588591; note: % is set by controls: 0 for no effect and ±100 for the full control effect
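Pol eta (10 nM) was preincubated with compounds for 15 min at room temperature, after which fluorescent replication substrate (50 nM final) was added to start the reaction. Fluorescence was read kinetically at 0 and 10 min.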
WRN inhibitor – inhibitors of human WRN helicase; Potency, µM (titrated, usually from 114 µM), for the others: at the top dose activity change, negative = inhibition, actives largely listed as inhibitors; 360,000 compounds, 0.46% hits; AID 651768; WRN helicase unwinding, fluorescent forked duplex, kinetic; note: % is set by controls: 0 for no effect and ±100 for the full control effect; nearly all actives have a fitted effect of over 55% in size
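Screening of the MLSMR collection measured strand separation of a quenched forked DNA duplex (100 nM) by 20 nM WRN with 2 mM ATP, all final. Compounds were preincubated with enzyme 15 min at room temperature.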
Pol kappa inh – DNA polymerase kappa (human) inhibition; Potency, µM (highest dose often 107 µM), for the others: at the top dose activity, negative = inhibition, hits mostly inhibitors; purified Pol kappa, fluorescent DNA synthesis assay, 10 min; 400,000 compounds, 0.53% hits; AID 588579; note: % is set by controls: 0 for no effect and ±100 for the full control effect
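Inhibition of 10 nM Pol kappa is measured by a fluorescent read-out at 0 and 10 min following addition of 50 nM substrate (final), with a 15-min room-temperature compound preincubation.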
Pol beta inh – blocks human DNA polymerase beta activity; 340,000 compounds, 1.3% hits; Potency, µM (top dose mostly 114 µM), for the others: top-dose activity change, negative = inhibition, hits mostly inhibitors; Pol beta primer extension/strand displacement, fluorescence kinetic; note: % is set by controls: 0 for no effect and ±100 for the full control effect
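Enzyme-only controls used 10 nM Pol beta; buffer lacking enzyme served as negative control. Compound preincubated 15 min, then 50 nM substrate added; 0 and 10 min reads at room temperature.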
FEN1 inh – human FEN1 inhibition; 390,000 compounds, 0.35% hits; AID 588795; Recombinant FEN1 flap cleavage, fluorescence, 15 min; Potency, µM (series often up to 114 µM), for inactives: at the top dose activity change, negative = inhibition, hits mostly inhibitors; note: % is set by controls: 0 for no effect and ±100 for the full control effect; nearly all actives have a fitted effect of over 65% in size
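Quantitative HTS format: each compound was titrated, incubated with 10 nM nuclease for 15 min at room temperature, then challenged with flap substrate at 50 nM final. Signal change over 15 min gave concentration–effect curves.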
An asterisk follows results filed as active; u = inconclusive; x = not tested or not shown; ! = repeats disagree; [ ] = dose if it differs, or a comment. Most compounds without a hit are left out; they make up all but 2.4% or so of the library. Calls come from the whole dose curve; as a rule, active = well fitted curve in the direction sought with a large enough effect; inconclusive = small, poorly fitted or top-dose-only effect, or another doubt; inactive = no such curve, though single readings can be large; an effect the other way counts as inactive or inconclusive. Potency is the fitted concentration of half-maximal effect.

SMILES | POLI inh | Pol eta inh | WRN inhibitor | Pol kappa inh | Pol beta inh | FEN1 inh
Cc1cc(=O)n(-c2ccccc2Cl)[nH]1 | 2.8µM* | -5% | -8%[11.6 µM] | 0% | 10% | -4%
Cc1ccccc1N1C(=O)NC(=O)/C(=C/c2ccc(N3CCOCC3)o2)C1=O | -19% | -8% | -8% | -4% | u | 3%
Cc1ccc(NC(=O)COC(=O)/C=C/c2ccco2)cc1S(=O)(=O)N(C)C | u | 16µM* | -26% | -44% | u | 13%
OC[C@@H]1O[C@H](OC2[C@@H](O)[C@@H](O)[C@@H](O)O[C@@H]2CO)[C@H](O)[C@@H](O)[C@@H]1OC1O[C@H](CO)[C@@H](O)[C@H](O)[C@@H]1O (some centres undefined) | x | x | x | 16%[60.1 µM] | x | x
O=S(=O)(O)c1cc(N=C=S)ccc1/C=C/c1ccc(N=C=S)cc1S(=O)(=O)O | x | x | x | 35µM* | x | x
c1ccc2c(c1)[IH]c1ccccc1-2 | u | -2% | -8% | -8% | x | 50µM*
CN1CCN(S(=O)(=O)c2cccc(C(=O)N3CCN(c4ccccc4F)CC3)c2)CC1 | u | -21% | -10% | -10% | x | -9%
COc1cc(C=C2C(=O)NC(=O)NC2=O)ccc1OCc1ccc([N+](=O)[O-])cc1 | 46% | -26% | 45µM* | -10% | -7% | -8%
COCCCn1c(N)c(C(=O)Nc2ccccc2)c2nc3ccccc3nc21 | 14µM* | -18% | -19% | -5% | 4% | -16%
COc1ccc(C(=O)O)cc1OC | 2% | 0% | 0% | 1% | x | 0%
O=c1[nH]c(=S)[nH]c(O)c1N=Nc1ccc(S(=O)(=O)N2CCOCC2)cc1 | u | 50µM* | -1%[11.6 µM] | 3% | u | -4%
O=C(O)c1ccccc1-c1c2cc(Br)c(=O)cc-2oc2[c]([Hg])c(O)c(Br)cc12 | x | x | x | 16µM* | x | x
CCN(CC)C(=O)c1c(C)[nH]c(=S)c(C#N)c1-c1ccco1 | 102% | -14% | 50µM* | 4% | 1% | 0%
C[C@]12N[C@@H](Cc3ccccc31)c1ccccc12 | x | x | x | -5%[19.4 µM] | x | x
O=Cc1ccc(O)c(O)c1 | u | -5% | 0% | -9% | 11% | -12%
COc1cccc(N2C(=O)NC(=O)/C(=C/c3ccc4c(c3)Cc3ccccc3-4)C2=O)c1 | u | 1% | 45µM* | -17% | -20% | u
O=C1NC(=S)NC(=O)C1=Cc1ccc(Br)s1 | u | 22µM* | u | u | 9% | u
CC(N)[C@@H](O)c1ccccc1 (some centres undefined) | x | x | x | -6%[60.1 µM] | x | x
CC(C)C[C@H](NC(=O)CNC(=O)[C@H](CCC(N)=O)NC(=O)[C@H](Cc1ccc(O)cc1)NC(=O)[C@@H](NC(=O)[C@H](Cc1ccc(O)cc1)NC(=O)CNC(=O)[C@@H](N)CCCN=C(N)N)C(C)C)C(=O)O | x | x | x | -4%[60.1 µM] | x | x
CN1C(=O)[C@]23CC4=CC=C[C@H](O)[C@H]4N2C(=O)[C@@]1(CO)SS3 | x | x | x | 3%[60.1 µM] | x | x
O=C1NC(=O)N(CCc2ccc(F)cc2)C(=O)/C1=C/c1cccs1 | 22µM* | -19% | 32µM* | -19% | u | -19%
Cc1cc(/C=C/c2cccc3sc(C)[n+](CCCCI)c23)ccc1N(CCCl)CCCl | 79µM* | x | x | 56µM* | x | u
CCC(CO)NC(=O)[C@@H]1C=C2c3cccc4[nH]cc(c34)C[C@H]2N(C)C1 (some centres undefined) | 32µM* | u | x | x | -8%[57.1 µM] | x
O=c1ccc2cc(O[C@H]3OC(CO)C(O)C(O)C3O)c(O)cc2o1 (some centres undefined) | x | x | x | -10%[60.1 µM] | x | x
Cc1cccc(N2C(=O)NC(=O)/C(=C/c3cc4c(cc3[N+](=O)[O-])OCO4)C2=O)c1 | u | -9% | 50µM* | 89µM* | 0% | -33%
SMILES | POLI inh | Pol eta inh | WRN inhibitor | Pol kappa inh | Pol beta inh | FEN1 inh
CCCCC(=O)N/N=C/c1c(O)n(Cc2ccco2)c(=O)[nH]c1=O | u | u | -27% | -7% | u | -6%
C=CCc1cc(C=C2C(=O)NC(=O)NC2=O)cc(OC)c1OCc1ccc(C(=O)O)cc1 | u | 50µM* | -11% | -20% | u | u
CC[C@@]1(O)C(=O)OCc2c1cc1n(c2=O)Cc2cc3c(O)cccc3nc2-1 | x | x | x | 30µM* | x | x
C/C=C1/C[N@@+]2(C)CC[C@]34C(=C(C=O)[C@H]1C[C@H]32)Nc1ccccc14 | x | x | x | -3%[19.4 µM] | x | x
Cc1[nH]n(-c2ccccc2)c(=O)c1C(c1ccc([N+](=O)[O-])cc1)c1c(C)[nH]n(-c2ccccc2)c1=O | 0.71µM* | -6% | -16%[11.6 µM] | -3% | 7% | 0%
NC(=NCCc1ccc(I)cc1)SCCCc1cnc[nH]1 | x | x | x | 0%[19.4 µM] | x | x
Cc1ccc(Cl)cc1Nc1nn2c(=O)c3ccc(C(=O)NCc4cccs4)cc3nc2s1 | u | u | x | -6%[60.1 µM] | 8.9µM* | -19%
O=[N+]([O-])C(Br)(CO)CO | x | x | x | 1%[60.1 µM] | x | x
C[C@H](NC(=O)[C@@H](N)Cc1ccc(O)cc1)C(=O)NCC(=O)N(C)[C@@H](Cc1ccccc1)C(=O)N[C@H](CO)CCS(C)=O (some centres undefined) | x | x | x | -3%[19.4 µM] | x | x
CC(N)C(O)c1ccc(O)c(O)c1 (centres undefined) | x | x | x | 3.2µM*! | x | x
CCN1C(=O)C(=Cc2ccc(C)s2)C(=O)N(CC)C1=S | 0% | 25µM* | u | -13% | u | -11%
CCN(CC)c1ccc(/C=C2/C(=O)NC(=O)N(CC3CCCO3)C2=O)cc1 (centres undefined) | u | 3% | -34% | -2% | 19% | u
COc1ccc(C(=O)C2CCCN(Cc3ccon3)C2)c(OC)c1 (centres undefined) | 89µM* | u | -6%[57.1 µM] | u | 0% | -11%
O=c1c2ccccc2nc(/C=C/c2ccc(O)c(O)c2)n1-c1ccccc1 | u | 18µM* | -9%[11.6 µM] | -19% | u | -13%
